Compound activity: PubChem, National Center for Advancing Translational Sciences (NCATS)
Hits are enriched below; roughly 19% of the tested compounds scored in any of these assays.
DT40 TDP1 CPT – DT40-hTDP1 cell growth loss with CPT | chicken DT40 Tdp1-/-;hTDP1 cells + 20 nM CPT, ATP luminescence, 48 h | Potency, µM (top dose mostly 46.2 µM), actives largely listed as inhibitors | 420,000 tested, 12% active; further: nearly all actives have a fitted effect of over 55% in size
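Cell growth measured by CellTiter-Glo luminescence after a minimum 48 h, 37 C compound exposure with 20 nM CPT in Tdp1-knockout DT40 cells stably expressing hTDP1, seeded 400/well; qHTS titration format.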
IL-1B inflam inh – blocks inflammasome-driven IL-1 beta release | THP-1 LPS/ATP IL-1B secretion, AlphaLISA, 16 h; hits give low values | activity change, % at 57.5 µM | 360,000 tested, 4.7% active; in the data active means activity change below about -50%; inconclusive means mostly about -30% to -49%
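Secreted IL-1B measured by AlphaLISA bead assay after 16 h compound exposure of THP-1 cells; compounds (final up to 57.5 uM) added 1 h before LPS (250 ng/mL) and ATP (1.25 mM) stimulation; lower signal means less secretion.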
HT1080 IDH1KD tx – HT-1080 IDH1 knockdown cell toxicity (counter line); HT-1080 IDH1 knockdown viability, ATP luminescence, 48 h; Potency, µM (series often up to 46.1 µM), usual class: cytotoxic; 360,000 tested, 2% active; AID 686971
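HT-1080-IDH1KD cells (IDH1 knocked down), 750/well in RPMI with 5% FBS, treated with compound 48 h at 37 degrees C. Viability by CellTiter-Glo luminescence, normalised to DMSO and no-cell wells; concentration-response curves classed.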
DT40 TDP1 no CPT – qHTS for Inhibitors of human tyrosyl-DNA phosphodiesterase 1 (TDP1): qHTS in cells in absence of CPT | DT40 Tdp1-/- hTDP1 cells, no CPT, ATP luminescence, 48 h | Potency, µM (series often up to 46.2 µM), actives largely listed as inhibitors | 420,000 tested, 15% active; further: nearly all actives have a fitted effect of over 55% in size
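A cellular qHTS used chicken DT40 cells lacking endogenous Tdp1 but carrying stably transfected human TDP1. Compounds were applied without camptothecin, and cell growth kinetics were judged by ATP-dependent luminescence after ≥48 hr.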
HT1080NT lethal – kills 2HG-producing HT-1080-NT fibrosarcoma cells; HT-1080-NT fibrosarcoma viability, CellTiter-Glo ATP luminescence, 48 h; Potency, µM (series often up to 46.1 µM), most hits filed as cytotoxic; 360,000 tested, 1.6% active;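 further: NT is the 2HG producing partner of a matched IDH1 knockdown line; nearly all actives have a fitted effect of over 55% in size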
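HT-1080-NT fibrosarcoma cells (2HG-overproducing), 750 cells/well in RPMI with 5% FBS, dosed after 2 h and incubated 48 h at 37C. CellTiter-Glo luminescence normalized to DMSO and no-cell wells; concentration-response curves fitted and classed.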
Numbers stand for hits; i = inactive; ? = inconclusive; nt = no result given; ! = not active in a repeat. Unless noted, the call rests on the fitted dose curve; in most records, active means well fitted curve in the direction sought with a large enough effect; inconclusive means small, poorly fitted or top-dose-only effect, or another doubt; inactive means no such curve, though single readings can be large; an effect the other way counts as inactive or inconclusive.

SMILES | DT40 TDP1 CPT | IL-1B inflam inh | HT1080 IDH1KD tx | DT40 TDP1 no CPT | HT1080NT lethal
Cc1ccsc1CNC1C2CC3CC(C2)CC1C3 (centres undefined) | i | i | i | i | i
COc1ccc(N2c3ccccc3CN(Cc3ccccc3)CC2Cc2cc(OC)c(OC)c(OC)c2)cc1 (centres undefined) | ? | i | i | ? | i
COc1ccc(S(=O)(=O)N2CCN(CC(=O)Nc3ccc(Cl)c(C(F)(F)F)c3)CC2)cc1 | 9.2µM | nt | nt | 8.2µM | nt
Cc1cc(C)n(CCCN2CCC(C(=O)Nc3cccc(-c4cccc(F)c4)c3)CC2)n1 | ? | -65 | i | 18µM | i
CCCCSCCCNC(=O)c1c[nH]c2ccc(S(=O)(=O)Nc3cccc(OC)c3)cc2c1=O | 21µM | nt | nt | 21µM | nt
COc1cc(C2=NOC(C(=O)NCc3ccco3)C2)cc(OC)c1OC (centres undefined) | 4.1µM | i | nt | 3.3µM | nt
Cc1cnc(C)c(Nc2nc(C(N)CCc3ccccc3)cs2)n1 (centres undefined) | 16µM | i | ? | 18µM | ?
Cc1ccccc1Nc1c(-c2ccc(N3CCOCC3)cc2)nc2ccc(Cl)cn12 | 18µM | nt | nt | 16µM | nt
C=CCn1c(SCC(=O)N2CCN(c3ccccc3)CC2)nc2c([nH]c3ccccc32)c1=O | 16µM | i | i | 12µM | i
CCc1nnc(SCC(=O)Nc2ccc(N3CCOCC3)cc2)n1C | i | i | i | i | i
COCC1CCN(C(=O)c2cc(COc3ccccc3SC)on2)C1 (centres undefined) | ? | i | i | i | i
CCCCCCSc1ccc(-c2nc3ccc(C)cn3c2NCc2ccccc2)cc1 | 23.1µM! | -109.9! | i | 16.4µM! | i
O=C(Nc1ccccc1Br)N1CCN2CCCCC2C1 (centres undefined) | i | nt | nt | i | nt
Cn1cnc([N+](=O)[O-])c1Sc1ncccc1N | i | i | i | i | i
Cc1cc(C)nc(NC(=NCCc2c[nH]c3ccccc23)NC(=O)Nc2ccc(Cl)c(Cl)c2)n1 | 14.6µM | i | i | 13µM | i
Cc1c(C(=O)OC2CCCC2)[nH]c2c1C(=O)CC(c1ccc(C(C)(C)C)cc1)C2 (centres undefined) | 18µM | nt | nt | ? | nt
CNC(=O)/C(C#N)=C/c1c(N(Cc2ccccc2)Cc2ccccc2)nc2ccccn2c1=O | 16µM | ? | i | 16µM | i
CCN(C(=O)CCN1C(=O)S/C(=C\c2ccccc2)C1=O)C1CCS(=O)(=O)C1 (centres undefined) | 16.4µM | i | i | ? | i
O=CN(Cc1nc2ccccc2[nH]1)c1ccc(C(=O)O)cc1 | i | i | i | i | i
CCCSc1nc2cc(OC)c(OC)cc2c(=N)n1CCCN1CCOCC1 | 16.4µM | -51.6 | ? | 23.1µM | 14.6µM
CC1(C(=O)NS(=O)(=O)c2cccc(C#N)c2)CCN1C(=O)CC1CCCCC1 (centres undefined) | i | i | i | i | i
Cc1ccc(NC(=O)NNS(=O)(=O)c2ccc(Br)cc2)cc1 | i | i | i | i | i
Cc1ccc(-c2nc3ccccc3[nH]2)s1 | 9.2µM | i | ? | 16µM | ?
O=C(COc1ccccc1F)OCc1cc(=O)n2nc(-c3cccs3)sc2n1 | i | nt | nt | i | nt
COc1ccc(CNC(=O)C(=O)NCC2CCCO2)cc1 (centres undefined) | 16.4µM | i | i | 20.6µM | i
SMILES | DT40 TDP1 CPT | IL-1B inflam inh | HT1080 IDH1KD tx | DT40 TDP1 no CPT | HT1080NT lethal
C/C(=N\NC(=O)c1csc(C)c1C)c1ccc(C)s1 | 2.59µM | i | i | 2.91µM | i
Cc1cc(N2CCCCC2)nc2ccc(NC(=O)c3ccc(Br)o3)cc12 | ? | -66.0 | ? | ? | ?
CC1=CC2C(C(O)CC3(C)C2CC(C)C32OCOC23COCO3)C2(C)C/C(=C\O)C(=O)C=C12 (centres undefined) | 1.6µM | -104 | 7.3µM | 2.6µM | 18µM
CC[C@H](C)[C@@H](NC(=O)O[C@@H]1C(=O)c2cc(Br)ccc2O[C@H]1c1cccc(OC)c1)C(=O)OC | ? | i | i | ? | i
NNC(=O)c1ccc(COCC(F)(F)F)cc1 | i | i | i | i | i
O=S(=O)(Nc1ccccc1)C1CCCCC1 | i | i | i | i | i
